# Test results taken from ChEMBL document CHEMBL3988442, “University of Dundee, Small-Polar-MMV Screening Library” (2021).
# Among all 66,000 compounds or so, about 960 (1.5%) showed an effect of 50% or more. Shown is part of a subset that was picked to be rich in strong results.
# Tested on: Trypanosoma brucei
# Assay: Trypanosoma brucei 72 hour study
# Format: functional, organism-based
# Design: scale not given: in the data most compounds retested in dose-response had high values
structure (smiles),measurement,setting,value
Cn1cc(CN2CCC(F)(F)C3(CCN(c4cccnc4)C3)C2)cn1.O=C(O)C(F)(F)F.O=C(O)C(F)(F)F (stereo unspecified),Percent Effect,"30.3 µM, […]",3.133%
O=C(NCc1cccs1)[C@H]1CC[C@@H]2[C@@H](CCN2C2CCC2)O1.O=C(O)C(F)(F)F,Percent Effect,"30 µM, 30.03 µM",-12.3%
Fc1cccc(CN2CCOC3(COCCN(CC4CC4)C3)C2)c1.O=C(O)C(F)(F)F.O=C(O)C(F)(F)F (stereo unspecified),Percent Effect,"30.3 µM, […]",-50.27%
CCSc1cncc(N2CCC(C(=O)NC(C)C(C)C)CC2)n1 (stereo unspecified),Percent Effect,"30.3 µM, […]",8.608%
Cc1occc1C(=O)N1CCn2c(COCC3CC3)cnc2C1C (stereo unspecified),Percent Effect,"30 µM, 30.03 µM",51.37%
CNC(=O)CN1CC[C@H]2CN(C(=O)c3ccoc3)C[C@H]2C1.O=C(O)C(F)(F)F,Percent Effect,"30.3 µM, […]",-45.09%
O=C(CCNCc1cc(O)c2cc(F)ccc2n1)N1CCCC1,Percent Effect,"30 µM, 30.03 µM",-42.31%
O=C(O)C(F)(F)F.O=C(c1ccco1)N1CC[C@@H]2O[C@H](COCCN3CCCC3)CC[C@@H]21,Percent Effect,"30 µM, 30.03 µM",43.22%
COCCOc1ccc(C(=O)N2CCCC(n3cncn3)C2)cn1 (stereo unspecified),Percent Effect,"30.3 µM, […]",-14.96%
COCC1CN(c2ccc(C)nn2)Cc2cnn(CC3CCOCC3)c21.O=C(O)C(F)(F)F.O=C(O)C(F)(F)F (stereo unspecified),Percent Effect,"30.3 µM, […]",-39.18%
Cc1nc(Nc2ncccn2)cc(C2CCCN2CC(C)C)n1 (stereo unspecified),Percent Effect,"30 µM, 30.03 µM",-16.62%
O=C(CC1CC1)N1CCC2(CC1)CN(c1ncc(F)cn1)CCO2,Percent Effect,"30.3 µM, […]",-27.29%
CNc1ncc(-c2ccc(NC(=O)[C@@H]3CCCCN3)cc2)cn1,Percent Effect,"30.3 µM, […]",7.595%
Cl.Cn1ccnc1Sc1ccc(N)cn1,Percent Effect,"30 µM, 30.03 µM",-0.5458%
COCC(=O)N1CCCC(COc2ccccc2C)C1 (stereo unspecified),Percent Effect,"30 µM, 30.03 µM",-51.53%
COc1c(C)cnc(CN(C)C2CCCCC2)c1C,Percent Effect,"30 µM, 30.03 µM",75.58%
CCn1cc(S(=O)(=O)N2CCC(C)Sc3ccccc32)cn1 (stereo unspecified),Percent Effect,"30 µM, 30.03 µM",-33.91%
O=C(COc1ccccc1F)N1CCCCC1c1ccn2ccnc2n1 (stereo unspecified),Percent Effect,"30.3 µM, […]",-11.94%
O=C(c1ccc[nH]1)N1CCn2cc(Cn3cncn3)nc2C1,Percent Effect,"30 µM, 30.03 µM",-19.87%
COc1cccc(CNC2CCc3ccc(C)cc32)n1 (stereo unspecified),Percent Effect,"30 µM, 30.03 µM",102.5%
CN(Cc1ccccc1)C1COC2(CCN(Cc3nccs3)CC2)C1.O=C(O)C(F)(F)F (stereo unspecified),Percent Effect,"30 µM, 30.03 µM",56.78%
CN(C)c1cccc(C2CCCN2CCCN2CCOC2=O)c1 (stereo unspecified),Percent Effect,"30.3 µM, […]",100.6%
CSCc1cc(F)ccc1CNC(=O)N1CCC(CO)CC1,Percent Effect,"30 µM, 30.03 µM",-59.11%
CC(C)(C)c1ccc(C(=O)C2CCCN(C(=O)CNS(C)(=O)=O)C2)cc1 (stereo unspecified),Percent Effect,"30.3 µM, […]",-41.24%
COCCN1C[C@H](OCc2csc(C)n2)[C@H]2COC[C@H]21.O=C(O)C(F)(F)F.O=C(O)C(F)(F)F,Percent Effect,"30 µM, 30.03 µM",-14.33%
CCCN1CCN(C(=O)c2cnn(-c3ccccc3F)c2)CC1,Percent Effect,"30 µM, 30.03 µM",55.35%
O=C(NCCN1CCCCC1)c1nc(-c2ccc3cc[nH]c3c2)no1,Percent Effect,"30 µM, 30.03 µM",29.87%
Cc1cc(=O)[nH]c(-n2nc(-c3ccccc3)cc2N)n1,Percent Effect,"30 µM, 30.03 µM",-3.849%
Cc1ncc(CN2CCCC2)c2cc(C(=O)c3ccc(Br)cc3)oc12.Cl,Percent Effect,"30 µM, 30.03 µM",-13.22%
Cl.Clc1ccc(-c2ccc(C3CNCCO3)nc2)cc1 (stereo unspecified),Percent Effect,"30.3 µM, […]",98.64%
O=C(NCCn1cccc1)C1CCCOC1 (stereo unspecified),Percent Effect,"30 µM, 30.03 µM",2.367%
Cc1cnc(N2CCc3c(CN(C)Cc4ccco4)cncc3C2)nc1,Percent Effect,"30.3 µM, […]",5.943%
CCN1CCC(NC(=O)CN2CCc3c(ncn3C3CC3)C2)CC1,Percent Effect,10 µM,-42.18%
Cc1cnc(C(=O)N2CCC3(CCN(Cc4ccccn4)C3=O)C2)cn1.O=C(O)C(F)(F)F (stereo unspecified),Percent Effect,"30 µM, 30.03 µM",-17.07%
Cc1ccccc1-n1cc(-c2ccnc(N3CCCC(CN)C3)n2)cn1 (stereo unspecified),Percent Effect,"30.3 µM, […]",46.15%
Cc1ccccc1-n1cc(-c2ccnc(N3CCCC(O)C3)n2)cn1 (stereo unspecified),Percent Effect,"30.3 µM, […]",12.09%
COC[C@H]1CCCN1c1nccc(-c2cnn(-c3ccccc3C)c2)n1,Percent Effect,"30.3 µM, […]",99.85%
Cl.c1cc(CNCc2ccc(-n3cncn3)nc2)cc(OC2CCCC2)c1,Percent Effect,"30.3 µM, […]",-105%
O=C(c1cnccn1)N1CCN(c2ccnc3ccsc23)CC1,Percent Effect,"30.3 µM, […]",-26.37%
Cc1ccc(C(=O)N2CCN(c3ccnc4ccsc34)CC2)o1,Percent Effect,"30.3 µM, […]",99.86%
O=C(N1CCOCC1)N1CCN(c2ccnc3ccsc23)CC1,Percent Effect,"30.3 µM, […]",-32.02%
CN(C)Cc1nn(C)c2c1CN(C(=O)c1cccc(C#N)c1)C2,Percent Effect,"30.3 µM, […]",-11.38%
Cc1cc(C)cc(CNc2ccc(C(=O)NC(C)CO)cc2)c1 (stereo unspecified),Percent Effect,"30.3 µM, […]",34.18%
CC(CO)NC(=O)c1ccc(NCc2ccc(F)c(F)c2)cc1 (stereo unspecified),Percent Effect,"30.3 µM, […]",74.6%
CC(CO)NC(=O)c1ccc(NCc2ccccc2)cc1 (stereo unspecified),Percent Effect,"30.3 µM, […]",11.13%
CCn1cc(N2Cc3nc(N4CCC(O)CC4)ncc3C2=O)cn1,Percent Effect,"30.3 µM, […]",-24.87%
